Assay results: PubChem BioAssay AID652174 (National Center for Advancing Translational Sciences (NCATS), 2013)
Calls of active or inactive are those of the source. Calls follow the shape of the dose curve; as a rule, active = well fitted curve in the direction sought with a large enough effect; inactive = no such curve, though single readings can be large or run the other way.

target: Ubiquitin carboxyl-terminal hydrolase 2 (Homo sapiens) (UniProt O75604); assay: Confirmation Assay for Inhibitors of Ubiquitin-specific Protease USP2a Using CHOP2 as the Reporter: SAR; conditions: USP2 core, Ub-CHOP2 reporter, fluorescence 485/531
Source text: Homeostasis of cellular proteins is maintained through a combination of synthesis and degradation. The pathway that accounts for the majority of protein degradation is the ubiquitin-proteasomal pathway. Ubiquitin (Ub) is highly conserved in all cells and the generation of a multi-Ub chain typically targets proteins for degradation by the proteasome. However, ubiquitination is highly reversible and dynamic. Deubiquitination, the reverse process, is catalyzed through the action of enzymes referred to as isopeptidases or deubiquitinating enzymes (DUBs). This group of enzymes is collectively responsible for maintaining adequate pools of free ubiquitin and regulating the ubiquitination status of cellular proteins. […] Thus, this coupled assay gives a fluorescent read-out at excitation/emission wavelengths of 485/531. […]
The assay buffer, prepared fresh at the day of the assay, contains 20mM Tris-HCl pH 8.0, 2mM CaCl2, 2mM beta-Mercaptoethanol, 0.05% CHAPS. […] Plates were read after 60min RT incubation on a ViewLux (Perkin Elmer) plate reader using the following wavelengths Ex 485nm /Em 531nm. […] Concentration-response curves were fitted to the normalized data and the concentration-response curves were then classified based on curve quality (r2), response magnitude and degree of measured activity. The time zero reading was used to flag fluorescence artifacts. […]

Chain of Ubiquitin carboxyl-terminal hydrolase 2 (Homo sapiens) (O75604 whole entry, looked up): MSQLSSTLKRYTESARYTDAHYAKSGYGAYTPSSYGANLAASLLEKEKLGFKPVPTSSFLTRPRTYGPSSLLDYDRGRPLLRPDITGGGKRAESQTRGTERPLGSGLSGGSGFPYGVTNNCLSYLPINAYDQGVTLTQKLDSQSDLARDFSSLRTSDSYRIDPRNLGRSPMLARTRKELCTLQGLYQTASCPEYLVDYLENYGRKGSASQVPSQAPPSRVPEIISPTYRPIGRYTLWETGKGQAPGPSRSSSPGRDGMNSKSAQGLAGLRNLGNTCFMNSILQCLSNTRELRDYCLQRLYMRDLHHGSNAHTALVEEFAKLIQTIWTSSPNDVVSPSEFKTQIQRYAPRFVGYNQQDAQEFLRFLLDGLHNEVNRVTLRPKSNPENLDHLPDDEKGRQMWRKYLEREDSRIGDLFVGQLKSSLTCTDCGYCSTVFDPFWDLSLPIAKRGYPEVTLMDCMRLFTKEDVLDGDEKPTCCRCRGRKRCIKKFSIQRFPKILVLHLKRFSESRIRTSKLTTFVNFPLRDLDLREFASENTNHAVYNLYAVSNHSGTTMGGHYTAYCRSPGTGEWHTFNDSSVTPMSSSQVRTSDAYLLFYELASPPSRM

Structure (SMILES)	Potency
Cc1ccc(S(=O)(=O)Nc2ccccc2C(=O)Nc2nc(-c3ccc(Cl)cc3)cs2)cc1	5.65 µM (active)
Cc1ccc(S(=O)(=O)Nc2ccccc2C(=O)Nc2nc(-c3ccccc3)cs2)cc1	11.3 µM (active)
